Experiment [1] is described as follows: NCI Yeast Anticancer Drug Screen. Data for the rad50 strain (AID 155).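 Note: 0% = growth of vehicle-only cultures of the same strain.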 The note with it: S. cerevisiae rad50 strain growth inhibition, hits give high values. The method, boiled down:
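A DNA repair-deficient yeast mutant serves as the test organism; compound-induced growth inhibition is calculated against vehicle-treated cells.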

The nature of experiment [2]: NCI Yeast Anticancer Drug Screen. Data for the mec2-1 strain (AID 157). The note with it: S. cerevisiae mec2-1 strain, hits give high values. The method, boiled down:
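mec2-1 yeast strain, carrying an alteration in DNA damage repair or cell cycle control, was exposed to compounds; growth inhibition was measured relative to vehicle-treated controls.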

A short description of experiment [3]: NCI Yeast Anticancer Drug Screen. Data for the sgs1 mgt1 strain (AID 161).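 Note: 0% = growth of cultures given vehicle only.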 As to conditions: S. cerevisiae sgs1 mgt1 strain, hits give high values. In outline:
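Percent growth inhibition was derived by comparing compound-exposed mutant yeast with vehicle-exposed cultures. The strain carries alterations in DNA damage repair.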

Experiment [4] can be described thus: NCI Yeast Anticancer Drug Screen. Data for the cln2 rad14 strain (AID 165).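 Note: 0% = growth equal to vehicle treated cultures.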 As to conditions: S. cerevisiae cln2 rad14 strain, hits give high values. The method, boiled down:
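Yeast carrying cln2 and rad14 alterations (cell cycle control and DNA damage repair) were exposed to compounds. Growth inhibition was measured against vehicle-treated controls.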

A short description of experiment [5]: NCI Yeast Anticancer Drug Screen. Data for the bub3 strain (AID 167). As to conditions: S. cerevisiae bub3 mutant strain, hits give high values. In outline:
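Inhibition values come from growth of compound-treated mutant yeast normalised to vehicle-treated controls.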

Experiment [6] in a line: NCI Yeast Anticancer Drug Screen. Data for the mlh1 rad18 strain (AID 175). The note with it: S. cerevisiae mlh1 rad18 strain growth inhibition, hits give high values. The method, boiled down:
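Growth inhibition of the yeast strain was measured after compound exposure and expressed relative to vehicle-treated controls. The strain carries defined defects in DNA damage repair.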

Setting [7] is: at 5.0 µM (retest, dose inferred, filed as 0.5).
The mark [8] stands for this setting: at 50.0 µM (retest, dose inferred, filed as 5.0).

The panel holds about 79,000 compounds, 15% with a hit somewhere; the sample as a whole holds those more often. Values without a mark were called inactive. Activity calls are given as the source filed them. Cut-off read from the data, not from the text of the source: active = growth inhibition above about 70%; inactive = the rest.

As for `Clc1nc2cc3nc(Cl)c(Cl)nc3cc2nc1Cl`, the growth inhibition was 18% in experiment [1] (setting [7]); 71% (active) in experiment [1] (setting [8]); 21.2% in experiment [1] (at 50.0 µM); 24% in experiment [2] (setting [7]); 93% (active) in experiment [2] (setting [8]); 16.3% in experiment [2] (at 50.0 µM). The growth inhibition in experiment [3] (setting [7]) was 14%; in experiment [3] (setting [8]), 24%; in experiment [3] (at 50.0 µM), 36.4%; in experiment [4] (setting [7]), 26%; in experiment [4] (setting [8]), 23%; in experiment [4] (at 50.0 µM), 30.1%. Also, the growth inhibition in experiment [5] (setting [7]) was 17%; in experiment [5] (setting [8]), 30%; in experiment [5] (at 50.0 µM), 15.6%; in experiment [6] (setting [7]), 29%; in experiment [6] (setting [8]) it was 91% (active); in experiment [6] (at 50.0 µM), -1.2%.

For `O=C(Nn1c(=O)c(=O)oc2ccccc21)C(F)(F)F`, the growth inhibition was 0% in experiment [1] (setting [7]); 90% (active) in experiment [1] (setting [8]); 94.7% (active) in experiment [1] (at 50.0 µM); 1% in experiment [2] (setting [7]); 87% (active) in experiment [2] (setting [8]); 69.4% in experiment [2] (at 50.0 µM). Further, the growth inhibition in experiment [3] (setting [7]) was 17%; in experiment [3] (setting [8]), 88% (active); in experiment [3] (at 50.0 µM), 81.2% (active); in experiment [4] (setting [7]) it was 3%; in experiment [4] (setting [8]), 93% (active); in experiment [4] (at 50.0 µM) it was 94.2% (active). Besides, the growth inhibition in experiment [5] (setting [7]) is 9%; in experiment [5] (setting [8]), 95% (active); in experiment [5] (at 50.0 µM), 90.9% (active); in experiment [6] (setting [7]), 26%; in experiment [6] (setting [8]) it was 97% (active); in experiment [6] (at 50.0 µM), 97.4% (active).

For `COc1ccc2c(c1)Cc1cc(NC(=O)N(CCCl)N=O)ccc1-2`, the growth inhibition in experiment [1] (setting [7]) is -2%; in experiment [1] (setting [8]) it was 85% (active); in experiment [1] (at 50.0 µM), 90.2% (active); in experiment [2] (setting [7]), 2%; in experiment [2] (setting [8]), 88% (active); in experiment [2] (at 50.0 µM), 55.9%. Moreover, the growth inhibition is 3% in experiment [3] (setting [7]); 77% (active) in experiment [3] (setting [8]); 89.2% (active) in experiment [3] (at 50.0 µM); -5% in experiment [4] (setting [7]); 49% in experiment [4] (setting [8]); -0.85% in experiment [4] (at 50.0 µM). In addition, the growth inhibition was -11% in experiment [5] (setting [7]); 41% in experiment [5] (setting [8]); 22.9% in experiment [5] (at 50.0 µM); 28% in experiment [6] (setting [7]); 94% (active) in experiment [6] (setting [8]); 95.6% (active) in experiment [6] (at 50.0 µM).

Turning to `CC(=O)OCCn1c2nc(=O)[nH]c(=O)c-2nc2cc(C)c(C)cc21`, the growth inhibition is -4% in experiment [1] (setting [7]); 18% in experiment [1] (setting [8]); 0.8% in experiment [1] (at 50.0 µM); 0% in experiment [2] (setting [7]); 18% in experiment [2] (setting [8]); -3.35% in experiment [2] (at 50.0 µM). For the same molecule, the growth inhibition is 1% in experiment [3] (setting [7]); 81% (active) in experiment [3] (setting [8]); 35% in experiment [3] (at 50.0 µM); -4% in experiment [4] (setting [7]); 2% in experiment [4] (setting [8]); -42.9% in experiment [4] (at 50.0 µM). In addition, the growth inhibition is -1% in experiment [5] (setting [7]); 1% in experiment [5] (setting [8]); 8% in experiment [5] (at 50.0 µM); 9% in experiment [6] (setting [7]); 14% in experiment [6] (setting [8]); 47.5% in experiment [6] (at 50.0 µM).

Regarding `COc1cc(C2C(C(=O)O)=C(C)Oc3cc4c(cc32)OCO4)cc(OC)c1OC` (stereo not given), the growth inhibition in experiment [1] (setting [7]) is 91% (active); in experiment [1] (setting [8]), 90% (active); in experiment [1] (at 50.0 µM), 94.2% (active); in experiment [2] (setting [7]), 70% (active); in experiment [2] (setting [8]) it was 88% (active); in experiment [2] (at 50.0 µM), 92.8% (active). Also, the growth inhibition in experiment [3] (setting [7]) was 77% (active); in experiment [3] (setting [8]), 93% (active); in experiment [3] (at 50.0 µM) it was 97% (active); in experiment [4] (setting [7]) it was 82% (active); in experiment [4] (setting [8]) it was 91% (active); in experiment [4] (at 50.0 µM) it was 88.8% (active). For the same molecule, the growth inhibition was 86% (active) in experiment [5] (setting [7]); 87% (active) in experiment [5] (setting [8]); 48.5% in experiment [5] (at 50.0 µM); 68% in experiment [6] (setting [7]); 85% (active) in experiment [6] (setting [8]); 97.8% (active) in experiment [6] (at 50.0 µM).
